# Compound activity: PubChem BioAssay, National Center for Advancing Translational Sciences (NCATS)
# Compounds with a hit are over-represented: about 19% of the library has one in this group of screens.
# HT1080-NT tox: kills 2HG-producing HT-1080-NT fibrosarcoma cells; HT-1080-NT fibrosarcoma viability, CellTiter-Glo ATP luminescence, 48 h; AID 686970; 360,000 compounds, 1.6% hits; Potency, µM (series often up to 46.1 µM), without a hit: at the highest dose activity, negative = less viability, actives largely listed as cytotoxic;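 also: NT is the 2HG producing partner of a matched IDH1 knockdown line; potency is read from the fitted curve at half-maximal effect; 0% = DMSO-treated cells and -100% = media-only wells without cells; nearly all actives have a fitted effect of over 55% in size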
#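 A 48-hour cytotoxicity screen used HT-1080-NT cells plated 2 hours before compound delivery. ATP-based CellTiter-Glo luminescence measured viability, normalized to DMSO and no-cell controls.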
# TDP1 cell CPT: growth inhibition of DT40 Tdp1-/-;hTDP1 cells with camptothecin (screen for TDP1 inhibitors); 420,000 compounds, 12% hits; Potency, µM (top dose mostly 46.2 µM), for inactives: at the highest dose activity change, negative = growth inhibition, most hits filed as inhibitors; chicken DT40 Tdp1-/-;hTDP1 cells + 20 nM CPT, ATP luminescence, 48 h; AID 686979; also: potency is read from the fitted curve at half-maximal effect; nearly all actives have a fitted effect of over 55% in size
#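 Chicken DT40 Tdp1-/- cells stably complemented with human TDP1 were seeded at 400 cells/well in medium containing 20 nM camptothecin, exposed to pin-transferred compounds, and grown at 37 °C for at least 48 hr. Viability was read as ATP luminescence.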
# DT40 TDP1 no CPT: qHTS for Inhibitors of human tyrosyl-DNA phosphodiesterase 1 (TDP1): qHTS in cells in absence of CPT; Potency, µM (doses to about 46.2 µM), without a hit: at the highest dose activity change, negative = growth inhibition, actives largely listed as inhibitors; 420,000 compounds, 15% hits; DT40 Tdp1-/- hTDP1 cells, no CPT, ATP luminescence, 48 h; also: potency is read from the fitted curve at half-maximal effect; nearly all actives have a fitted effect of over 55% in size
#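 Luminescent ATP content (CellTiter-Glo) served as the growth readout. Knockout chicken DT40 cells expressing human TDP1 were exposed to compounds without camptothecin for a minimum 48 hr at 37 °C.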
# HT1080 IDH1KD tx: toxicity to HT-1080 IDH1 knockdown cells (counter line). HT-1080 IDH1 knockdown viability, ATP luminescence, 48 h. Potency, µM (titrated, usually from 46.1 µM), inactives show at the top dose activity, negative = toxicity, actives largely listed as cytotoxic. 360,000 compounds, 2% hits;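 also: potency is read from the fitted curve at half-maximal effect; 0% = DMSO wells and -100% = cell-free medium wells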
#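 % activity derives from luminescence (CellTiter-Glo), normalised to DMSO and no-cell wells. HT-1080-IDH1KD cells, 750/well, had 48 h compound exposure at 37 °C.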
# IL-1B inflam inh: blocks inflammasome-driven IL-1 beta release. THP-1 LPS/ATP IL-1B secretion, AlphaLISA, 16 h; stronger effect = lower value. activity change, % at 57.5 µM. 360,000 compounds, 4.7% hits. AID 743279; in the data active = activity change below about -50%; inconclusive = mostly about -30% to -49%
#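 Secreted IL-1B measured by AlphaLISA bead assay after 16 h compound exposure of THP-1 cells; compounds (final up to 57.5 uM) added 1 h before LPS (250 ng/mL) and ATP (1.25 mM) stimulation; lower signal means less secretion.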
# * marks the source's active call; other numbers are inactive results; u = inconclusive; x = no result shown; [ ] = remark or other dose. Unless noted, calls follow the shape of the dose curve; as a rule, active = well fitted curve in the direction sought with a large enough effect; inconclusive = small, poorly fitted or top-dose-only effect, or another doubt; inactive = no such curve, though single readings can be large; an effect the other way counts as inactive or inconclusive. Unless noted, % is scaled to controls: 0 for no effect and ±100 for the full control effect.
SMILES,HT1080-NT tox,TDP1 cell CPT,DT40 TDP1 no CPT,HT1080 IDH1KD tx,IL-1B inflam inh
COc1cccc(OC)c1OCCCCCc1c(C)n[nH]c1C,-6%,u,u,-9%,-4
O=C(N/N=C/c1cccc([N+](=O)[O-])c1)c1cc2c(ccc3ccccc32)o1,26%,-28%,u,12%,-8
Cc1ccc(C)c(CN2C(=O)c3ccccc3S(=O)(=O)c3ccc(C(=O)N4CCc5ccccc54)cc32)c1,x,5.8µM*,5.8µM*,x,x
O=C(CC(=O)c1ccccc1)Nc1ccc(Cl)cc1,-25%,u,u,u,-77*
O=C(NCc1ccccc1)C1CCN(c2nc(-c3ccccc3)nc3c2CCC3)CC1,-6%,18µM*,21µM*,-4%,-5
CCOC(=O)c1c(C)c(C(=O)NCc2ccccc2OC)c(C)n1C,-18%,u,13µM*,-28%,4
CC(C)Cn1c(N)c(C(=O)CSc2ccc3c(c2)OCCO3)c(=O)n(C)c1=O,-15%,4.1µM*,3.7µM*,u,-8
CCn1c(C)cc(C(=O)COC(=O)CNC(=O)c2ccco2)c1C,-8%,-17%,-11%,2%,4
CCOc1ccc(CCNC(=O)C2CCN(c3nnc(-n4cccc4)s3)CC2)cc1,5%,10%,u,2%,10
COc1ccc(CC(=O)Nc2cccc(-c3nnc(-c4cccc(C)c4)o3)c2)cc1OC,-1%,u,23µM*,-22%,-6
CCc1ccccc1N(CC)C(=O)C1CCN(c2ncnc3c2nc2n3CCCCC2)CC1,-5%,8.2µM*,4.1µM*,u,-27
CCOc1ccc(NC(=O)Cn2c(=O)n(-c3ccccc3)c(=O)c3ccc(C(=O)NCc4ccc5c(c4)OCO5)cc32)cc1,x,21µM*,21µM*,x,x
CCOc1ccc2c(c1)C(=O)C(=O)N2CC1COc2ccccc2O1 (stereo unspecified),0%,1.2µM*,0.82µM*,9%,-3
Cc1cc2ncn(C(=O)c3c(-c4ccccc4Cl)noc3C)c2cc1C,-1%,-22%,-27%,-12%,37
O=C(Nc1ccc(-c2n[nH]c(=S)o2)cc1)c1ccccc1Cl,11%,-4%,-20%,0%,36
COc1cc(/C=C/C(=O)Nc2ccc(S(=O)(=O)Nc3onc(C)c3C)cc2)cc(OC)c1OC,2%,9%,-2%,5%,-12
c1cncc(-c2nc3cc4ccccc4cc3[nH]2)c1,-28%,u,u,-16%,-84*
O=c1cc(-c2ccccc2Cl)oc2c(NS(=O)(=O)c3cccs3)ccc(O)c12,3%,-16%,-19%,3%,14
CN(Cc1ccccc1NS(=O)(=O)c1ccc2ccccc2c1)C1CCCCC1,-21%,u,21µM*,-21%,12
CCCCn1nnnc1C(c1cc2ccccc2o1)N(CCC#N)Cc1ccccc1 (stereo unspecified),-24%,16µM*,u,-11%,-17
COC(=O)COc1ccc(S(=O)(=O)NCc2ccncc2)cc1,-2%,4.1µM*,9.2µM*,-1%,77
N#CC(c1ccccc1)C(CC(=NO)c1ccccc1)c1ccccc1 (stereo unspecified),u,23µM*,10µM*,-26%,u
CC(=O)OC(COc1ccccc1)Cn1cnc2cc(C)c(C)cc21 (stereo unspecified),-9%,u,u,-2%,-7
CN(Cc1ccccc1)S(=O)(=O)c1ccc(Cl)c(C(=O)NCCCN2CCCC2=O)c1,5%,u,16µM*,-5%,24
CCOC(=O)c1cc(CC)sc1NC(=O)c1ccc(N2CCOCC2)c([N+](=O)[O-])c1,0%[9.24 µM],0%,-14%,5%,u
SMILES,HT1080-NT tox,TDP1 cell CPT,DT40 TDP1 no CPT,HT1080 IDH1KD tx,IL-1B inflam inh
Cc1nc2ccc(C(=O)N3CCc4c(cnc(C)c4CNC(=O)/C=C/c4cccs4)C3)cc2nc1C,x,16%[9.04 µM],-17%,x,x
CCc1ccccc1N1C(=O)C(Cl)=C(N2CCOCC2)C1=O,3%,8%,-15%,12%,-5
O=C(NC12CC3CC(CC(C3)C1)C2)c1ccc([N+](=O)[O-])o1,u,23µM*,23µM*,u,-63*
C=CCOC(=O)C1=C(C)Nc2ncnn2C1c1cccs1 (stereo unspecified),-1%,-7%,-20%,3%,11
O=C(CCS(=O)(=O)c1ccccc1)Nc1nnc(C(F)(F)F)s1,u,u,13µM*,18µM*,3
O=C(Nc1ccccc1N1CCOCC1)c1ccc(F)c(S(=O)(=O)N2CCOCC2)c1,9%[9.24 µM],u,-24%,7%,0
CN(/N=C/c1ccc(N(C)C)cc1)C1=NS(=O)(=O)c2ccccc21,u,4.1µM*,u,u,-12
O=C(CNC(=S)NC(=O)c1ccc(Cl)cc1)c1ccccc1,-1%,-6%,u,0%,34
COc1cc(F)ccc1S(=O)(=O)N1CCN(c2ccccc2)CC1,-3%,-2%,-20%,-5%,-9
CCc1ccccc1-n1c(SCC(=O)NC)nnc1-c1ccco1,3%,6%,-1%,1%,7
CCCc1c(C)nc2c(OC)cccc2c1SCC(=O)O,14%,3%,-13%,14%,3
O=C(CCC(=O)N1CCOc2ccccc21)Nc1ccccc1Cl,2%,-23%,-2%,-1%,4
COc1ccc(Cc2c(-c3ccco3)nc3ccc(Br)cn23)c(C)c1,u,21µM*,u,21µM*,-23
CC(C)(C)OC(=O)N[C@@H](Cc1ccccc1)C(=O)N[C@@H](CO)[C@H](O)[C@@H]1C[C@@H]1C(=O)NC1CCCCC1,9%,-18%,-18%,12%,-4
CCN1CCN(C(=O)c2ccc(CSc3ccc(C)cc3)cc2)CC1,u,u,13µM*,-28%,-54*
CC(C)c1ccc(NC(=O)CSc2nnc(-c3ccccc3)n2C)cc1,x,-15%,-11%,x,x
COc1cccc(Nc2nc(N)nc(CCl)n2)c1,7.3µM*,13µM*,u,10µM*,x
Cc1ccc(C(=O)c2cn(Cc3cccc(F)c3)c3nc(C)ccc3c2=O)cc1,x,u,21µM*,x,x
